# Screening data as filed in PubChem.
# D1 agonist: human D1 receptor agonism; HEK293 T-REx D1 cells, calcium flux, agonist mode; activation, % at 2 µM; actives 1% (n = 360,000); AID 504660; in the data active = activation above about 30%; also: 0% is about no effect
#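 Agonism was scored from calcium flux recorded over 180 s (1 read/s) after pintool compound addition, following a 10-cycle baseline. Cells were inducible force-coupled HEK293 TREx D1, plated overnight at 30 C and loaded with no-wash calcium dye.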
# GALK inh: inhibitors of human galactokinase | P51570 | Purified GALK, Kinase-Glo residual ATP luminescence | Potency, µM (series often up to 57.5 µM), inactives show at the top dose activity change, negative = inhibition, hits mostly inhibitors | actives 0.007% (n = 270,000); also: potency is read from the fitted curve at half-maximal effect; % is scaled to controls: 0 for no effect and ±100 for the full control effect
#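 Luminescence from leftover ATP (Ultra-Glo luciferase/luciferin) served as read-out after a 1 h room-temperature reaction of 5 nM GALK with 35 uM ATP and 100 uM galactose.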
# Eya2 phos inh: blocks the phosphatase activity of human Eya2; O00167; recombinant Eya2, OMFP fluorescence dephosphorylation (OMFP is methylfluorescein phosphate); Potency, µM (series often up to 76.9 µM), for inactives: at the highest dose activity, negative = inhibition, hits mostly inhibitors; actives 0.006% (n = 330,000); also: potency is read from the fitted curve at half-maximal effect; % is scaled to controls: 0 for no effect and ±100 for the full control effect
#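 Eya2 protein (added as 0.2 uM solution) was preincubated with compound for 10 min at ambient temperature in 50 mM HEPES pH 7.5, 50 mM NaCl, 5 uM MgCl2, 0.05% BSA, 1 mM DTT. OMFP (added at 50 uM) then reacted 10 min; fluorescence read at 485/525 nm.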
# USP2a inh: blocks human ubiquitin-specific protease USP2a. O75604. USP2 core, Ub-CHOP2 coupled fluorogenic reporter, 485/531. Potency, µM (top dose mostly 38.3 µM), for the others: top-dose activity change, negative = inhibition, actives largely listed as inhibitors. actives 0.01% (n = 330,000);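 also: potency is read from the fitted curve at half-maximal effect; plate controls were DMSO wells for no effect and full inhibition by NEM control for full effect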
# Target sequence (O75604 whole entry, looked up): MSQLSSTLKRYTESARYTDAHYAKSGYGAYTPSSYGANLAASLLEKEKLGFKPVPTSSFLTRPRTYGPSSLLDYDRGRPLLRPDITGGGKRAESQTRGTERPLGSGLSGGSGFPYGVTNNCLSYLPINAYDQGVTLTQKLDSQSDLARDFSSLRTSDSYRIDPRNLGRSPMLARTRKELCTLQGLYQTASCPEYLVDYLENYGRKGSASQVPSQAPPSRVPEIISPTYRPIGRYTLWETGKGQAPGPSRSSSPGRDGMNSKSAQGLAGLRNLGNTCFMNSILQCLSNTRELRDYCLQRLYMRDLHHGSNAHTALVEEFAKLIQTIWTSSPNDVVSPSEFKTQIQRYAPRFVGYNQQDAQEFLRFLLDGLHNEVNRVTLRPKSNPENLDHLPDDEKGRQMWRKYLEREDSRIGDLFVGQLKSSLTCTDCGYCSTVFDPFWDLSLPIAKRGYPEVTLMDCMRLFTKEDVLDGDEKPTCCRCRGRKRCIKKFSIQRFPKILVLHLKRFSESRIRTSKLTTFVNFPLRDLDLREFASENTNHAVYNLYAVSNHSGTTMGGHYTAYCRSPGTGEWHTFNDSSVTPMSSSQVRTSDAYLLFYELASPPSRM
#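 USP2 core (10nM final) preincubated 30min RT with compound in 20mM Tris-HCl pH 8.0, 2mM CaCl2, 2mM beta-mercaptoethanol, 0.05% CHAPS; 25nM Ub-CHOP2 plus 25nM reporter substrate added, fluorescence (Ex485/Em531) read after 60min.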
# D1 PAM: potentiators of human D1 dopamine receptor. P21728. HEK293 TREx D1 cells, calcium flux, dopamine EC20 potentiation. potentiation, % at 10 µM. actives 0.036% (n = 360,000); in the data active = potentiation above about 30%; also: 0% is about no effect
# D1 antag: human D1 dopamine receptor antagonism | activity change, negative = inhibition, % at 10 µM | actives 3.2% (n = 360,000) | HEK293 TREx D1 cells, calcium flux, dopamine EC80; hits give low values; in the data active = activity change below about -30%; also: % is scaled to controls: 0 for no effect and ±100 for the full control effect
#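 After overnight tetracycline induction at 30 C, force-coupled D1 HEK293 cells took up a no-wash calcium dye at room temperature. Compounds were added and monitored 180 s, and the response to EC80 dopamine was then recorded.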
# * = called active by the depositor; ? = inconclusive; / = no result given; ! = a repeat was not active. Shown are actives, neighbours in structure and some others; about 3.9% of the full set was active somewhere. Unless noted, calls follow the shape of the dose curve; as a rule, active = well fitted inhibition curve with a large enough effect; inconclusive = small, poorly fitted or top-dose-only effect, or effect the other way; inactive = flat fitted curve, though single readings scatter.
SMILES,D1 agonist,GALK inh,Eya2 phos inh,USP2a inh,D1 PAM,D1 antag
O=C(CCc1cn(Cc2ccccc2Cl)c2ccccc12)NC1CCCCC1,2.0,/,/,/,-0.4,-10.7
CCOC(=O)C1CCCN(S(=O)(=O)c2ccc(N3CCCCS3(=O)=O)cc2)C1 (configuration not stated),1.8,/,/,/,-0.1,-16.9
NC(=O)c1sc2nc3c(c(-c4ccco4)c2c1N)CCC3,-0.2,-0.3%,4.9%,1.0%,-3.8,-2.2
CCn1c(-c2c(Cl)c(C)nn2C)n[nH]c1=S,39.5*,/,-16.6%,2.1%,-1.1,48.4
COc1ccc(Nc2cc(C)c3c(O)cccc3n2)cc1,8.5,-1.5%,0.1%,0.8%,-16.2,-32.8*
CCOc1cc(C)c(S(=O)(=O)NC2CCCCC2)cc1C,18.2,-0.1%,-6.0%,-6.1%,-5.0,-32.5*
COc1ccc(NC(=O)Cn2c(=O)oc3cc(S(=O)(=O)N4CCCCCC4)ccc32)cc1OC,1.6,/,/,/,-0.3,-12.8
CCOc1ccc(/C=C/C2=Cc3c(sc(NC(=O)CSc4n[nH]c(N)n4)c3C#N)C(C)(C)C2)cc1,60.0*,0.5%,1.9%,-1.3%,31.4*,96.7
Cc1sc(NC(=O)c2ccc(Cl)s2)c(C(N)=O)c1C,0.3,-4.0%,-15.2%,4.9%,0.8,32.2
CCN1CCN(c2ncnc3c2cnn3-c2ccc(F)cc2)CC1,1.9,/,/,/,-0.8,8.9
Cc1oc(-c2ccccc2)nc1CNC(=O)Nc1ccccc1,0.7,/,/,/,0.5,-16.8
CCc1cc2c(cc3c(=O)n(CCCC(=O)NCc4cccc(Br)c4)ncn32)s1,1.2,/,/,/,-5.0,7.5
Cc1nc2ccc(S(=O)(=O)CCC(=O)Nc3ccc(C(C)C)cc3)cc2s1,0.4,/,/,/,0.2,-56.8*
Cc1ccc(-c2csc(-c3nc(-c4ccc(Br)s4)cs3)n2)cc1,0.3,/,/,/,1.6,2.6
Cc1cc2n(n1)CCCN2C(=O)Nc1ccccc1F,6.0,/,/,/,3.1,11.6
CCOc1ccc(C(=O)NCCc2csc(-c3cccc(C)c3)n2)cc1,2.9,/,/,/,-7.2,-9.0
Cc1ccc(NC(=O)Cn2c(=O)n(Cc3ccc4c(c3)OCO4)c(=O)c3ccc(C(=O)NC4CCCCC4)cc32)c(C)c1,0.1,/,/,/,0.2,-22.2
CCCCNC(=O)/C=C/c1ccc(OC)c(Br)c1,0.1,0.2%,-31.9%,2.7%,-11.8,-30.5*
Cc1nc2ccc(S(=O)(=O)N(C)CC(=O)Nc3cccc(C(F)(F)F)c3)cc2s1,17.8,/,/,/,-2.2,-33.2*
CCC(C(=O)Nc1ccc(C(=O)Nc2ccccc2C(=O)O)cc1)c1ccccc1 (configuration not stated),2.0,-6.4%,-3.7%,-1.9%,-4.8,-64.9*
Cc1nn(S(=O)(=O)c2ccccc2)c(C)c1Sc1ccc([N+](=O)[O-])cc1,2.3,0.4%,-3.4%,-0.3%,-9.3,-33.0*
C=Cc1ccc(Cn2c(=O)n(C)c(=O)c3sccc32)cc1,15.7,0.3%,-8.8%,0.6%,-1.9,-34.3*
O=C(Nc1ccc2c(c1)CCCN2C(=O)c1ccco1)c1cc([N+](=O)[O-])ccc1Cl,1.1,/,-5.9%,1.0%,-19.9,-42.3*
CCOC(=O)/C(=N\Nc1ccc(C(C)=O)cc1)c1csc(Nc2ccccc2)n1,54.3*,1.7%,2.3%,13.8%,-6.9,1.8
O=C(Cn1c(=O)n(Cc2ccc(F)cc2)c(=O)c2sc3ccccc3c21)Nc1ccc(F)cc1F,4.8,/,/,/,-2.0,-4.3
SMILES,D1 agonist,GALK inh,Eya2 phos inh,USP2a inh,D1 PAM,D1 antag
CN(C)c1ccc(C(CNS(=O)(=O)c2ccc(F)cc2)N2CCCC2)cc1 (configuration not stated),59.0*,/,/,/,5.8,6.7
COc1ccc(OC)c(NC(=O)c2cccc(N3C(=O)C4C5CCC(C5)C4C3=O)c2)c1 (configuration not stated),7.0,2.5%,6.9%,-1.0%,-1.9,-11.7
O=C(NC1CCCC1)C(c1ccsc1)N(C(=O)Cc1cccs1)c1cccc(F)c1 (configuration not stated),4.7,-2.3%,-3.2%,-1.9%,-8.9,-32.3*
Cc1ccc(S[C@@H](CCN2CC[C@H](O)CCC2=O)c2ccccc2)cc1,0.2,/,-5.3%,-0.5%,-3.1,-31.0*
O=C(CS(=O)(=O)c1cccc2nsnc12)N1CCN(c2cccc(C(F)(F)F)c2)CC1,8.1,/,/,/,3.8,-13.2
COc1cccc(CC2(CO)CCCN(Cc3c(C)cc(C)cc3-n3cccn3)C2)c1 (configuration not stated),4.0,0.9%,-6.8%,4.6%,-7.5,-36.5*
CCc1cc(=O)[nH]c(SCc2nc(-c3cccc(Cl)c3)no2)n1,7.0,/,/,/,-3.6,-4.9
COc1ccc(-c2nc(CNS(=O)(=O)c3ccc(F)cc3)cs2)cc1,23.6,/,/,/,-0.8,-32.2*
CCn1c(=O)c(C(=O)NNC(=O)c2ccccc2Cl)c(O)c2ccccc21,66.5*,-0.2%,-0.8%,-2.6%,-4.2,15.9
COC(=O)c1scc(C)c1NC(=O)/C=C/C(=O)O,2.4,0.6%,4.8%,-0.9%,-4.2,-47.0*
CCSc1nnc(N2C(=O)C(O)=C(C(=O)c3ccco3)C2c2cccc(OC)c2)s1 (configuration not stated),76.9*,-5.0%,11.7%,6.2%,-5.1,0.2
CCN1C(=O)C(=O)c2cc(C)ccc21,/,/,10.0%,3.9%,/,/
O=C1/C(=C/c2ccsc2)CC/C1=C\c1cccs1,/,/,-2.9%,/,/,/
CCN(CC)c1cc(C)c2cc(NC(=O)c3ccc(Br)o3)ccc2n1,-0.4,/,-10.8%,1.1%,-3.4,-55.1*
Cc1ccc(C2=NN(C(=O)CCCC(=O)O)C(c3ccco3)C2)cc1 (configuration not stated),74.4*,-0.6%,-5.3%,0.2%,-3.3,-13.3
COc1ccc(OC)c(CCNc2ncnc3onc(-c4ccc(F)cc4)c23)c1,33.3*,/,/,/,-3.0,-32.4*
O=C(CS(=O)CC(=O)N(CC(=O)NC1CCCC1)c1ccccc1F)Nc1ccc(F)cc1 (configuration not stated),0.0,6.6%,0.9%,-1.3%,0.9,-35.2*
O=C(Nc1nc(-c2cc(F)ccc2F)cs1)c1cccc(N2C(=O)CCC2=O)c1,9.4,/,-13.4%,0.0%,-4.8,-32.4*
